Data taken from PubChem BioAssay AID1159580 (chemical genetic matrix, 2015).
Several values for one entry are separate records, joined by “and”; a condition that tells them apart may be missing. Equal entries are not always repeated. The whole screen tested about 5,500 compounds, of which about 2,000 (36%) were called active. Inconclusive results (about 18%) are left out. Cut-off read from the data, not from the text of the source: active = normalized growth mostly below about 0.91 (no sharp cut-off); inconclusive = no clear call, values can overlap the other calls; inactive = mostly above about 0.92. Some of the results follow.

Test: chemical genetic growth profiling, strain panel (AID 1159580);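 note: tested at 20 µM; growth read once vehicle control cultures reached saturation at 30 °C; 1 = growth at the plate median or of vehicle wells; lower values mean less growth of the strain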
Conditions: S. cerevisiae deletion strains, growth OD

Measured: normalized growth

CC(=O)Oc1ccc2c(c1C(C)C)CCC1C(C)(C)CCC[C@]21C (stereo not given in full)
inactive: locus YAL013W, strain DEP1, stronger effect = lower value 1.02 | locus YAL021C, strain ccr4, stronger effect = lower value 0.996 | locus YAL026C, strain drs2, stronger effect = lower value 1.03 | locus YAL030W, strain snc1, stronger effect = lower value 1.01 | locus YBL061C, strain skt5, stronger effect = lower value 1.03 | locus YBR009C, strain hhf1, stronger effect = lower value 1.02 | locus YBR021W, strain FUR4, stronger effect = lower value 1.01 | locus YBR023C, strain chs3, stronger effect = lower value 1.03 | locus YBR171W, strain sec66, stronger effect = lower value 1.03 | locus YBR229C, strain ROT2, stronger effect = lower value 1.02 | locus YBR231C, strain swc5, stronger effect = lower value 1.03 | locus YBR279W, strain paf1, stronger effect = lower value 1.02 | locus YCL011C, strain gbp2, stronger effect = lower value 1.02 | locus YCL016C, strain dcc1, stronger effect = lower value 1.02 | locus YCL029C, strain bik1, stronger effect = lower value 0.997 | locus YCL061C, strain MRC1, stronger effect = lower value 1.01 | locus YCL069W, strain vba3, stronger effect = lower value 1.01 | locus YCR088W, strain abp1, stronger effect = lower value 1.02 | locus YDL005C, strain med2, stronger effect = lower value 1.02 | locus YDL035C, strain GPR1, stronger effect = lower value 1.03 | locus YDL040C, strain nat1, stronger effect = lower value 1 | locus YDL074C, strain BRE1, stronger effect = lower value 1.05 | locus YDL101C, strain DUN1, stronger effect = lower value 1.03 | locus YDL134C, strain PPH21, stronger effect = lower value 1.02 | locus YDL185W, strain tfp1, stronger effect = lower value 1 | locus YDL192W, strain arf1, stronger effect = lower value 1.01 | locus YDR001C, strain nth1, stronger effect = lower value 1.02 | locus YDR069C, strain doa4, stronger effect = lower value 1.02 | locus YDR101C, strain arx1, stronger effect = lower value 0.995 | locus YDR137W, strain rgp1, stronger effect = lower value 1.01 | locus YDR150W, strain NUM1, stronger effect = lower value 0.995 | locus YDR159W, strain sac3, stronger effect = lower value 1.06 | locus YDR162C, strain NBP2, stronger effect = lower value 1.02 | locus YDR195W, strain ref2 1.01 | locus YDR297W, strain sur2, stronger effect = lower value 1.01 | locus YDR318W, strain mcm21, stronger effect = lower value 0.996 | locus YDR334W, strain swr1, stronger effect = lower value 1.02 | locus YDR335W, strain msn5, stronger effect = lower value 1.02 | locus YDR388W, stronger effect = lower value 0.994 | locus YDR392W, strain spt3, stronger effect = lower value 0.997 | locus YDR502C, strain sam2, stronger effect = lower value 1.01 | locus YEL003W, strain gim4, stronger effect = lower value 1.02 | locus YEL037C, strain rad23, stronger effect = lower value 1.01 | locus YEL061C, strain CIN8 (second series), stronger effect = lower value 1.02 | locus YEL061C, strain CIN8, stronger effect = lower value 1.01 | locus YER015W, strain faa2, stronger effect = lower value 1.02 | locus YER016W, strain bim1, stronger effect = lower value 1.02 | locus YER110C, stronger effect = lower value 0.998 | locus YER111C, strain swi4, stronger effect = lower value 1.01 | locus YER155C, strain BEM2 (second series), stronger effect = lower value 1.04 | locus YER155C, strain BEM2, stronger effect = lower value 1.01 | locus YER167W, strain BCK2, stronger effect = lower value 1.01 | locus YFR010W, strain ubp6, stronger effect = lower value 1.04 | locus YGL078C, strain dbp3, stronger effect = lower value 1.01 | locus YGL086W, strain mad1, stronger effect = lower value 0.99 | locus YGL167C, strain pmr1, stronger effect = lower value 1.02 | locus YGL173C, strain kem1, stronger effect = lower value 1.02 | locus YGL227W, strain vid30, stronger effect = lower value 1.02 | locus YGL240W, strain doc1, stronger effect = lower value 1.02 | locus YGL248W, strain PDE1, stronger effect = lower value 1.02 | locus YGL253W, strain hxk2, stronger effect = lower value 1.03 | locus YGR135W, strain pre9, stronger effect = lower value 0.99 | locus YGR252W, strain gcn5, stronger effect = lower value 1.02 | locus YHR013C, strain ard1, stronger effect = lower value 1.04 | locus YHR027C, strain rpn1, stronger effect = lower value 1.02 | locus YHR030C, strain SLT2, stronger effect = lower value 0.969 | locus YHR079C, strain IRE1 (second series), stronger effect = lower value 0.985 | locus YHR079C, strain IRE1, stronger effect = lower value 0.973 | locus YHR094C, strain hxt1, stronger effect = lower value 1 | locus YHR129C, strain ARP1, stronger effect = lower value 1.01 | locus YHR142W, strain chs7, stronger effect = lower value 1.05 | locus YHR200W, strain rpn10, stronger effect = lower value 1 | locus YIL066C, strain RNR3, stronger effect = lower value 1.03 | locus YIL073C, strain SPO22, stronger effect = lower value 1.04 | locus YIL125W, strain kgd1, stronger effect = lower value 1 | locus YIR030C, strain dcg1, stronger effect = lower value 1 | locus YJL092W, strain hpr5, stronger effect = lower value 1.02 | locus YJL095W, strain BCK1 (second series), stronger effect = lower value 1.04 | locus YJL095W, strain BCK1, stronger effect = lower value 1.04 and 0.976 | locus YJL115W, strain asf1, stronger effect = lower value 1.04 | locus YJL129C, strain trk1, stronger effect = lower value 0.995 | locus YJL134W, strain LCB3, stronger effect = lower value 1.01 | locus YJL154C, strain vps35, stronger effect = lower value 1.01 | locus YJL164C, strain tpk1, stronger effect = lower value 1 | locus YJL166W, strain qcr8, stronger effect = lower value 1.03 | locus YJL168C, strain set2, stronger effect = lower value 0.996 | locus YJL187C, strain SWE1 (second series), stronger effect = lower value 1.02 | locus YJL187C, strain SWE1, stronger effect = lower value 1.01 | locus YJR043C, strain POL32, stronger effect = lower value 1.03 | locus YJR066W, strain TOR1, stronger effect = lower value 0.918 | locus YKL009W, strain mrt4, stronger effect = lower value 1.01 | locus YKL068W, stronger effect = lower value 0.997 | locus YKL085W, strain MDH1 (second series), stronger effect = lower value 1.01 | locus YKL085W, strain MDH1, stronger effect = lower value 1.01 | locus YKL160W, strain elf1, stronger effect = lower value 1.01 | locus YKR001C, strain vps1, stronger effect = lower value 1.01 | locus YKR026C, strain gcn3, stronger effect = lower value 1.03 | locus YKR091W, strain srl3, stronger effect = lower value 1.01 | locus YLL001W, strain dnm1, stronger effect = lower value 1 | locus YLL026W, stronger effect = lower value 1.02 | locus YLL041C, strain sdh2, stronger effect = lower value 1.02 | locus YLR027C, strain aat2, stronger effect = lower value 1.02 | locus YLR039C, strain RIC1, stronger effect = lower value 1.02 | locus YLR058C, strain SHM2, stronger effect = lower value 1.02 | locus YLR102C, strain apc9, stronger effect = lower value 0.999 | locus YLR113W, strain HOG1, stronger effect = lower value 1 | locus YLR221C, strain rsa3, stronger effect = lower value 1.02 | locus YLR258W, strain gsy2, stronger effect = lower value 1.01 | locus YLR262C, strain YPT6 (second series), stronger effect = lower value 1.01 | locus YLR262C, strain YPT6, stronger effect = lower value 1.06 | locus YLR268W, strain sec22, stronger effect = lower value 1 | locus YLR320W, strain mms22, stronger effect = lower value 1.04 | locus YLR330W, strain CHS5, stronger effect = lower value 1.01 | locus YLR342W, strain FKS1 (second series), stronger effect = lower value 1.01 | locus YLR342W, strain FKS1, stronger effect = lower value 1.02 | locus YLR357W, strain rsc2, stronger effect = lower value 1.04 | locus YLR370C, strain arc18, stronger effect = lower value 1.02 | locus YLR371W, strain rom2, stronger effect = lower value 0.99 | locus YLR384C, strain iki3, stronger effect = lower value 1.03 | locus YLR418C, strain cdc73, stronger effect = lower value 1 | locus YML016C, strain PPZ1, stronger effect = lower value 1.02 | locus YML032C, strain rad52, stronger effect = lower value 1.01 | locus YML120C, strain ndi1, stronger effect = lower value 1.01 | locus YML124C, strain tub3, stronger effect = lower value 1 | locus YMR058W, strain fet3, stronger effect = lower value 1.03 | locus YMR078C, strain ctf18, stronger effect = lower value 1 | locus YMR125W, strain sto1, stronger effect = lower value 1.03 | locus YMR129W, stronger effect = lower value 1.03 | locus YMR205C, strain PFK2, stronger effect = lower value 0.995 | locus YMR223W, strain ubp8, stronger effect = lower value 1.01 | locus YMR231W, strain pep5, stronger effect = lower value 1.01 | locus YMR263W, strain SAP30, stronger effect = lower value 1.02 | locus YMR307W, strain GAS1, stronger effect = lower value 1.02 | locus YNL067W, strain RPL9B, stronger effect = lower value 1.01 | locus YNL071W, strain lat1, stronger effect = lower value 1.01 | locus YNL128W, strain TEP1, stronger effect = lower value 1.02 | locus YNL153C, strain GIM3, stronger effect = lower value 1.02 | locus YNL183C, strain NPR1, stronger effect = lower value 0.928 | locus YNL209W, strain ssb2, stronger effect = lower value 1.02 | locus YNL233W, strain BNI4, stronger effect = lower value 1.02 | locus YNL248C, strain rpa49, stronger effect = lower value 1.02 | locus YNL250W, strain rad50, stronger effect = lower value 0.992 | locus YNL271C, strain bni1, stronger effect = lower value 0.996 | locus YNL298W, strain CLA4, stronger effect = lower value 1.01 | locus YNL307C, strain MCK1, stronger effect = lower value 1 | locus YNL322C, strain KRE1 (second series), stronger effect = lower value 1.01 | locus YNR049C, strain mso1, stronger effect = lower value 1.04 | locus YNR052C, strain pop2, stronger effect = lower value 0.995 | locus YOL012C, strain htz1 1.05 | locus YOL147C, strain pex11, stronger effect = lower value 0.999 | locus YOR001W, strain rrp6, stronger effect = lower value 1.02 | locus YOR061W, strain CKA2, stronger effect = lower value 1.02 | locus YOR069W, strain VPS5, stronger effect = lower value 1.01 | locus YOR070C, strain gyp1, stronger effect = lower value 1.02 | locus YOR080W, strain dia2, stronger effect = lower value 1.02 | locus YOR083W, strain WHI5, stronger effect = lower value 1.01 | locus YOR106W, strain vam3, stronger effect = lower value 1.02 | locus YOR136W, strain idh2, stronger effect = lower value 0.99 | locus YOR144C, strain elg1, stronger effect = lower value 0.996 | locus YOR184W, strain ser1, stronger effect = lower value 0.996 | locus YOR231W, strain MKK1, stronger effect = lower value 0.97 | locus YOR265W, strain rbl2, stronger effect = lower value 1.04 | locus YOR270C, strain vph1, stronger effect = lower value 1.01 | locus YOR290C, strain snf2, stronger effect = lower value 1 | locus YOR316C, strain cot1, stronger effect = lower value 0.998 | locus YPL051W, strain arl3, stronger effect = lower value 1.02 | locus YPL078C, strain atp4, stronger effect = lower value 1 | locus YPL106C, strain sse1, stronger effect = lower value 1.02 | locus YPL240C, strain hsp82, stronger effect = lower value 1.02 | locus YPL256C, strain CLN2, stronger effect = lower value 0.966 | locus YPR119W, strain clb2, stronger effect = lower value 0.992 | locus YPR141C, strain kar3, stronger effect = lower value 1 | locus YPR163C, strain tif3, stronger effect = lower value 0.996 | locus YPR167C, strain met16, stronger effect = lower value 0.995 | strain wtn01, stronger effect = lower value 1
